# Results as given in PubChem BioAssay (EPA / NIEHS).
# Several values for one entry are separate records, joined by “and”; a condition that tells them apart may be missing. Identical values can stand only once. The source holds several records for some structures; these can differ, active in one and inactive in another. Activity calls are given as the source filed them. The calls were made as follows: active = hit-call score of the fitted dose curve at least 0.9, where 1 is the maximum; inactive = score below 0.9.
# Assays:
# Settings in all cases: mRNA level, 48 h; actives raise or lower the signal
# [1] = read-out: adenosine kinase (ADK) gene, ADK (gene 132); assay: LTEA_HepaRG_ADK: Life Technologies and Expression Analysis (LTEA) Assay for adenosine kinase (ADK) gene using HepaRG (AID 2283471)
# How it was run: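 Differentiated HepaRG cells dosed 48 h in serum-free induction medium, 0.5% DMSO vehicle, eight half-log concentrations from 100 uM, in duplicate. ADK mRNA by TaqMan qRT-PCR normalised to ACTB, GAPDH, POLR2A; bidirectional fit versus DMSO.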
# [2] = read-out: Alpha-fetoprotein (AFP) gene, AFP (gene 174); assay: LTEA_HepaRG_AFP: Life Technologies and Expression Analysis (LTEA) Assay for Alpha-fetoprotein (AFP) gene using HepaRG (AID 2283472)
# How it was run: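 Measures AFP mRNA change in HepaRG after 48 h chemical exposure (8 half-log concentrations, highest 100 uM, 0.5% DMSO). Fold change relative to DMSO, fitted in both directions.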
# [3] = read-out: BCL2L11 (gene 10018); assay: LTEA_HepaRG_BCL2L11: Life Technologies and Expression Analysis (LTEA) Assay for Bcl-2 (BCL2L11) gene using HepaRG (AID 2283473)
# How it was run: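 Differentiated human HepaRG cells in serum-free induction medium were exposed in duplicate for 48 h to eight concentrations (top 100 uM, half-log steps, 0.5% DMSO). BCL2L11 mRNA was quantified by TaqMan qRT-PCR, normalized to ACTB/GAPDH/POLR2A, bidirectional fit versus DMSO.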
# [4] = read-out: Apolipoprotein A-V (APOA5) gene, APOA5 (gene 116519); assay: LTEA_HepaRG_APOA5: Life Technologies and Expression Analysis (LTEA) Assay for Apolipoprotein A-V (APOA5) gene using HepaRG (AID 2283474)
# How it was run: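 Differentiated human HepaRG cells were exposed in duplicate for 48 h to eight half-log concentrations from 100 uM in 0.5% DMSO. APOA5 mRNA was quantified by TaqMan qRT-PCR, normalized to ACTB, GAPDH and POLR2A, and fitted bidirectionally against DMSO.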
# [5] = read-out: Apoptosis regulator Bcl-2 (Homo sapiens) (UniProt P10415); assay: LTEA_HepaRG_BCL2: Life Technologies and Expression Analysis (LTEA) Assay for Bcl-2 gene using HepaRG (AID 2283475)
# How it was run: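 Each chemical was tested in duplicate on HepaRG cultures held in serum-free induction medium for 48 h, highest concentration 100 uM with half-log dilutions. Transcript levels came from multiplexed qRT-PCR, normalised to housekeeping genes; activity was scored in either direction relative to DMSO.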
# [6] = read-out: Bcl-2 (BID) gene, BID (gene 637); assay: LTEA_HepaRG_BID: Life Technologies and Expression Analysis (LTEA) Assay for Bcl-2 (BID) gene using HepaRG (AID 2283476)
# How it was run: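 Assay used HepaRG hepatic cells treated 48 h in serum-free medium with half-log dilutions from 100 uM. Endpoint: BID mRNA, qRT-PCR, normalized to ACTB/GAPDH/POLR2A.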
# [7] = read-out: Caspase-3 (Homo sapiens) (UniProt P42574); assay: LTEA_HepaRG_CASP3: Life Technologies and Expression Analysis (LTEA) Assay for cysteine-aspartic acid protease (CASP3) using HepaRG (AID 2283477)
# How it was run: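 Differentiated human HepaRG cells in serum-free induction medium were exposed 48 h to 8-point half-log concentrations from 100 uM (0.5% DMSO vehicle). CASP3 mRNA was measured by qRT-PCR, normalised to ACTB, GAPDH and POLR2A, with bidirectional fitting against DMSO.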
# [8] = read-out: Cytochrome P450 (CYP24A1), CYP24A1 (gene 1591); assay: LTEA_HepaRG_CYP24A1: Life Technologies and Expression Analysis (LTEA) Assay for Cytochrome P450 (CYP24A1) using HepaRG (AID 2283478)
# How it was run: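 Differentiated HepaRG cells, pre-cultured 48 h, were exposed in duplicate for 48 h in serum-free induction medium to 8 half-log concentrations (top 100 uM, 0.5% DMSO). CYP24A1 mRNA was quantified by TaqMan qRT-PCR, normalized to ACTB/GAPDH/POLR2A, fitted bidirectionally versus DMSO.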
# [9] = read-out: Cytochrome P450 (CYP1A2), CYP1A2 (gene 1544); assay: LTEA_HepaRG_CYP1A2: Life Technologies and Expression Analysis (LTEA) Assay for Cytochrome P450 (CYP1A2) using HepaRG (AID 2283479)
# How it was run: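 Differentiated human HepaRG cells in serum-free induction medium were exposed in duplicate for 48 h to 8-point half-log concentrations up to 100 uM in 0.5% DMSO. CYP1A2 mRNA measured by qRT-PCR, normalized to ACTB, GAPDH, POLR2A; bidirectional fit vs DMSO.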
# [10] = read-out: cysteine-aspartic acid protease (CASP8), CASP8 (gene 841); assay: LTEA_HepaRG_CASP8: Life Technologies and Expression Analysis (LTEA) Assay for cysteine-aspartic acid protease (CASP8) using HepaRG (AID 2283480)
# How it was run: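 CASP8 transcript measured by TaqMan qRT-PCR with ACTB/GAPDH/POLR2A normalization, after 48 h chemical exposure of HepaRG cells in serum-free induction medium. Eight concentrations, top 100 uM, half-log steps, 0.5% DMSO vehicle; fits in both directions versus DMSO.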
# Sequence of Caspase-3 (Homo sapiens) (P42574 whole entry, looked up): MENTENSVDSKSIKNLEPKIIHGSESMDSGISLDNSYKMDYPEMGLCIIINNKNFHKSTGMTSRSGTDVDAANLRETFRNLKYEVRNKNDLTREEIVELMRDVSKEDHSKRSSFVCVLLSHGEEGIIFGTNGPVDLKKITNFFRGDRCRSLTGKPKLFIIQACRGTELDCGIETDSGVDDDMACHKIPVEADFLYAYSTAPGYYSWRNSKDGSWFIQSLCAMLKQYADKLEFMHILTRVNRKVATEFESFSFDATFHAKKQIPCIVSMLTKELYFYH
# Sequence of Apoptosis regulator Bcl-2 (Homo sapiens) (P10415 whole entry, looked up): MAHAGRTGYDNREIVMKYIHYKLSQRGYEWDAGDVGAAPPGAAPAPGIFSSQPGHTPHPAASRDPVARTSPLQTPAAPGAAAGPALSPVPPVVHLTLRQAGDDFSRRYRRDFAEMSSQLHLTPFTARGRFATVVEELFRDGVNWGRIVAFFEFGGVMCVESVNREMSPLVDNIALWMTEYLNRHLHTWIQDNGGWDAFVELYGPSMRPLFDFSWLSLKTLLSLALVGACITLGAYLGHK
Compound,outcome [1],outcome [2],outcome [3],AC50 [4],outcome [5],outcome [6],outcome [7],outcome [8],AC50 [9],outcome [10],AC50 [2],outcome [4],outcome [9],AC50 [1],AC50 [5],AC50 [8],AC50 [10],AC50 [3],AC50 [7],AC50 [6]
CC1=C(C(=O)Nc2ccccc2)SCCO1,inactive,inactive,inactive,50 µM (active),inactive,inactive,inactive,inactive,50 µM (active),inactive,,,,,,,,,,
C=CCC1=C(C)C(OC(=O)C2C(C=C(C)C)C2(C)C)CC1=O (stereo not drawn),inactive,,inactive,0.000839 µM (active),inactive,inactive,inactive,inactive,,inactive,90.3 µM (active) and 79.8 µM (active) and 66.3 µM (active),inactive,inactive,,,,,,,
CC(Oc1ccc(Cl)cc1Cl)C(=O)O (stereo not drawn),inactive,inactive,inactive,,inactive,inactive,inactive,inactive,,inactive,,inactive,inactive,,,,,,,
Cc1cc(Cl)ccc1OCC(=O)O,inactive,inactive,inactive,,inactive,inactive,inactive,inactive,50 µM (active),inactive,,inactive,,,,,,,,
C=CCC1=C(C)[C@@H](OC(=O)[C@@H]2[C@@H](C=C(C)C)C2(C)C)CC1=O,inactive,,inactive,,inactive,inactive,inactive,inactive,,inactive,50 µM (active),inactive,inactive,,,,,,,
Cc1ccc(-c2c(Cl)nc(C#N)n2S(=O)(=O)N(C)C)cc1,,,inactive,74.2 µM (active),,inactive,inactive,,,,3.99 µM (active),,inactive,50 µM (active),87.4 µM (active),0.01 µM (active),89.8 µM (active),,,
CCOc1cc(Oc2ccc(C(F)(F)F)cc2Cl)ccc1[N+](=O)[O-],inactive,,inactive,30.8 µM (active),,inactive,inactive,inactive,5.27 µM (active),inactive,39.1 µM (active),,,,33.5 µM (active),,,,,
O=C(O)COc1nc(Cl)c(Cl)cc1Cl,inactive,inactive,inactive,,inactive,inactive,inactive,inactive,,inactive,,inactive,inactive,,,,,,,
CCCCOC(=O)c1ccccc1C(=O)OCCCC,inactive,inactive,inactive,,inactive,inactive,inactive,inactive,,inactive,,inactive,inactive,,,,,,,
CC(C)(C)c1ccc(CSc2cnn(C(C)(C)C)c(=O)c2Cl)cc1,inactive,,,12 µM (active),,inactive,inactive,inactive,2.36 µM (active),,2.47 µM (active),,,,2.89 µM (active),,12.8 µM (active),1.93 µM (active),,
O=C(Nc1ccccc1)Nc1ccnc(Cl)c1,,,inactive,71.9 µM (active),,inactive,,inactive,25.8 µM (active),inactive,25.2 µM (active),,,78.2 µM (active),69.8 µM (active),,,,69.9 µM (active),
N#Cc1nn(-c2c(Cl)cc(C(F)(F)F)cc2Cl)c(N)c1S(=O)C(F)(F)F (stereo not drawn),inactive,,inactive,54.4 µM (active),,inactive,inactive,inactive,58.3 µM (active),inactive,15.9 µM (active),,,,34.6 µM (active),,,,,
CCCN(CCC)c1c([N+](=O)[O-])cc(S(N)(=O)=O)cc1[N+](=O)[O-],inactive,inactive,inactive,,inactive,inactive,inactive,inactive,87.5 µM (active),inactive,15.8 µM (active),inactive,inactive,80.6 µM (active),,,83.3 µM (active) and 79.5 µM (active),95.3 µM (active) and 84.3 µM (active),79.2 µM (active),
O=C(O)c1nc(Cl)ccc1Cl,inactive,inactive,inactive,,inactive,inactive,inactive,inactive,50 µM (active),inactive,,inactive,inactive,,,,,,,
Fc1ccc(Oc2ccnc3cc(Cl)cc(Cl)c23)cc1,inactive,,inactive,,inactive,inactive,inactive,inactive,14.1 µM (active),inactive,89 µM (active),inactive,,,,,,,,
CCOC(=O)CC(SP(=S)(OC)OC)C(=O)OCC (stereo not drawn),inactive,inactive,inactive,,inactive,inactive,inactive,inactive,13.8 µM (active),inactive,,inactive,,,,,,,,
CCON=C(CC)C1=C(O)CC(c2c(C)cc(C)cc2C)CC1=O (stereo not drawn),inactive,inactive,inactive,,inactive,inactive,inactive,inactive,,inactive,,inactive,inactive,,,,,,,
Oc1ccccc1-c1ccccc1,inactive,inactive,inactive,,inactive,inactive,inactive,inactive,,inactive,,inactive,inactive,,,,,,,
COP(=S)(OC)Oc1nc(Cl)c(Cl)cc1Cl,inactive,inactive,inactive,,inactive,inactive,inactive,inactive,66.5 µM (active),inactive,,inactive,,,,,,,,
COC(=O)N(OC)c1ccccc1COc1ccn(-c2ccc(Cl)cc2)n1,,,,3.56 µM (active),,,,inactive,12.4 µM (active),,24.9 µM (active),,,77.8 µM (active),89.9 µM (active),,80.1 µM (active),20.5 µM (active),79.5 µM (active),75.3 µM (active)
COP(N)(=O)SC (stereo not drawn),inactive,inactive,inactive,,inactive,inactive,inactive,inactive,,inactive,,inactive,inactive,,,,,,,
CNC(=O)ON=CC(C)(C)SC,inactive,inactive,inactive,,inactive,inactive,inactive,inactive,,inactive,,inactive,inactive,,,,,,,
COc1ccc(C(c2ccc(OC)cc2)C(Cl)(Cl)Cl)cc1,inactive,,inactive,70.9 µM (active),,inactive,inactive,inactive,,inactive,78.4 µM (active),,inactive,,86.3 µM (active),,,,,
CN(C)C(=S)SSC(=S)N(C)C,inactive,inactive,inactive,,inactive,inactive,inactive,inactive,,inactive,,inactive,inactive,,,,,,,
N#Cc1cc(Br)c(O)c(Br)c1,,,,21.2 µM (active),,inactive,,inactive,12.9 µM (active),,13.9 µM (active),,,6.14 µM (active),10 µM (active),,23.6 µM (active),10.4 µM (active),7.76 µM (active),
